NLRP3 yeast inh: NALP3 inflammasome inhibitors in reconstituted yeast, primary screen, luminescence, uHTS | AID 2825, 2010 | inhibition, % at 10 µM | actives 0.39% (n = 330,000) | Yeast reconstituted NLRP3/ASC/caspase-1, beta-gal luminescence, 24 h;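 active = inhibition of 50% or more; inactive = inhibition below 50%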;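 also: plate controls were induced DMSO wells for no effect and uninduced yeast grown without galactose for full effect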
tim23-1 inh: growth inhibitors of tim23-1 mutant yeast, primary screen, luminescence, uHTS. S. cerevisiae tim23-1 growth, BacTiter-Glo luminescence, 24 h. inhibition, % at 20 µM. actives 1.3% (n = 330,000). AID 463212, 2010;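 active = growth inhibition of the mutant yeast at or above 50%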;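 also: temperature-sensitive mutant grown at 25 °C; plate controls were DMSO-treated mutant yeast for no effect and medium wells lacking yeast for full effect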
SKKanGAS inh: S. pyogenes SKKanGAS growth inhibitors in kanamycin, primary screen, streptokinase expression inhibitor project, SKKanGAS strain, BacTiter-Glo luminescence. AID 1662, 2009. inhibition, % at 7.5 µM. actives 1.3% (n = 300,000). 6 h;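 active = mean replicate score, as percent of positive control median, at least 50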;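 also: strain carries kanamycin resistance gene driven by streptokinase promoter and grows in 40 µg/ml kanamycin; loss of luminescence reflects streptokinase promoter inhibition or plain growth inhibition; 0% = median of DMSO wells and 100% = positive control at its reference dose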
tim10-1 inh: growth inhibitors of tim10-1 mutant yeast, primary screen, luminescence, uHTS; S. cerevisiae tim10-1 ts strain growth, BacTiter-Glo, 24 h; actives 2.2% (n = 330,000); inhibition, % at 20 µM; AID 463190, 2010;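 active = inhibition of at least 40%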;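 also: mutant grown at 25 °C; 0% = DMSO wells with yeast and 100% = wells holding no yeast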
TIM10 inh: growth inhibitors of isogenic TIM10 control yeast, primary screen, counter-screen for tim10-1 yeast inhibitor project, luminescence, uHTS; S. cerevisiae TIM10 strain growth, BacTiter-Glo luminescence, 24 h; inhibition, % at 10 µM; actives 1.4% (n = 330,000); AID 463195, 2010;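 active = inhibition of 40% or more at the single tested concentration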;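 also: wild-type TIM10 isogenic control strain grown at permissive 25 °C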
NALP3 confirm: NALP3 inhibitors retested in yeast, confirmation, luminescence, single concentration; shares compounds with NLRP3 yeast inh; yeast expressing human NALP3; actives 81% (n = 1,300); inhibition, % at 10 µM; in the data active = inhibition above about 48%
Casp1 ASC ctr: CASP1-PYCARD signaling inhibition in yeast, confirmatory test, counterassay for NLRP3 inhibitor program, one-dose. yeast expressing Caspase-1-ASC, luminescence counter screen. actives 66% (n = 1,000). shares compounds with NLRP3 yeast inh. inhibition, % at 10 µM
NALP3 retest: NALP3 inhibitors in yeast, repeat test, confirmation, luminescence, single concentration, retest. shares compounds with NLRP3 yeast inh. yeast expressing human NALP3, luminescence read-out. inhibition, % at 10 µM. actives 53% (n = 1,000). AID 488794, 2010
tim10-1 conf: growth inhibitors of tim10-1 mutant yeast, confirmation, single concentration, luminescence, S. cerevisiae; shares compounds with tim10-1 inh; S. cerevisiae tim10-1 ts strain growth, BacTiter-Glo, 24 h; inhibition, % at 20 µM; actives 56% (n = 7,400); AID 463213, 2010;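 active = inhibition of yeast growth at or above a set limit in either of two repeat tests at 20 µM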;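 also: tim10-1 mutant grown at permissive 25 °C to find synthetic lethal compounds; 0% = DMSO yeast wells and 100% = medium wells without yeast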
TIM10 conf: growth inhibitors of wild-type TIM10 yeast, confirmation, counter-screen for tim10-1 synthetic lethality project, single concentration, luminescence, S. cerevisiae; shares compounds with TIM10 inh; S. cerevisiae tim10 strain growth, BacTiter-Glo luminescence, 24 h; inhibition, % at 10 µM; actives 63% (n = 4,600); AID 463215, 2010;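 active = inhibition of yeast growth at or above a set limit in either of two replicates at 10 µM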;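 also: this counterscreen used the strain with wild-type TIM10; 0% = yeast with DMSO and 100% = medium wells lacking yeast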
tim23-1 conf: tim23-1 mutant yeast growth inhibitors, confirmation, luminescence, single concentration | inhibition, % at 20 µM | actives 83% (n = 4,400) | S. cerevisiae tim23-1 growth, BacTiter-Glo luminescence, 24 h | shares compounds with tim23-1 inh;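 active = inhibition above about 39% in either of two replicate wells at 20 µM, limit read from the data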;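 also: temperature-sensitive tim23-1 mutant grown at 25 °C; 0% = DMSO wells with yeast and 100% = medium wells without yeast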
* marks the source's active call; other numbers are inactive results; / = not tested or not shown. A selection: hits, their analogues and other compounds. The true share with any hit is near 4.6%. Rule as the data show it, unless noted: active = inhibition above about 50%; inactive = the rest.

SMILES	NLRP3 yeast inh	tim23-1 inh	SKKanGAS inh	tim10-1 inh	TIM10 inh	NALP3 confirm	Casp1 ASC ctr	NALP3 retest	TIM10 conf	others
C=C(C)COc1ccc2c(C)c(CC(=O)OC)c(=O)oc2c1C	66*	61*	/	80*	87*	78*	83*	80*	88*	tim10-1 conf=76*;tim23-1 conf=65*
CC(C)(C)C(=O)NC(=S)NNC(=O)C(c1ccccc1)c1ccccc1	46	7	10	32	25	/	/	/	/
CN1CC(=O)N(CC(=O)Nc2cc(Cl)cc(Cl)c2)C1=O	13	1	3	4	-5	/	/	/	/
O=C(NCCC1=CCCCC1)c1c(O)nc2ccccn2c1=O	63*	56*	3	51*	31	76*	52*	55*	/	tim10-1 conf=-6;tim23-1 conf=56*
O=C(CNC(=O)c1ccccc1F)NCc1ccccn1	9	-13	/	-10	-12	/	/	/	/
Oc1ccc(Br)cc1-c1cc(-c2ccccc2Cl)[nH]n1	-10	17	23	17	17	/	/	/	/
CC(C)NC(=O)N(C)C[C@H]1Oc2ccc(NC(=O)NC3CCCCC3)cc2C(=O)N([C@H](C)CO)C[C@@H]1C	8	-11	/	-8	6	/	/	/	/
CCOc1ccc2oc(C(=O)N3CC(C)OC(C)C3)c(C)c2c1 (configuration not stated)	28	13	-8	19	-2	/	/	/	/
Cc1cc2c(cc1C)CSC(c1ccccc1O)SC2	59*	39	23	62*	34	64*	63*	55*	/	tim10-1 conf=35*
CC(C)[C@H](N)c1cn([C@@H](CC(N)=O)C(=O)N2CCNCC2)nn1	-10	12	/	-14	1	/	/	/	/
Cc1cccc(/C=C/c2onc(C)c2[N+](=O)[O-])n1	89*	84*	-5	64*	68*	63*	96*	77*	78*	tim10-1 conf=61*;tim23-1 conf=71*
COC(=O)c1ccccc1NC1=C/C(=N\S(=O)(=O)c2ccc(C(=O)O)cc2)c2ccccc2C1=O	51*	71*	93*	54*	53*	64*	84*	77*	65*	tim10-1 conf=77*;tim23-1 conf=89*
Cc1ccc2[nH]c3ccccc3c(=O)c2c1	53*	59*	3	-24	10	61*	61*	56*	/	tim23-1 conf=50*
NC(=S)N/N=C/c1ccc(C23CC4CC(CC(C4)C2)C3)cc1	64*	75*	100*	-24	-7	34	/	/	/	tim23-1 conf=68*
Cc1ccn2c(NC3CCCC3)c(-c3ccncc3)nc2c1	2	16	1	-1	11	/	/	/	/
Cc1cc(C)n2nc(SCC(=O)NC(=O)c3ccccc3Cl)nc2n1	7	8	/	4	4	/	/	/	/
Cc1cccc(NC(=O)c2cnc3ccccn3c2=O)c1	51*	61*	/	6	30	77*	/	/	/	tim23-1 conf=55*
CCC(C)(C)n1nnnc1C(c1cccs1)N1CCc2ccccc21 (configuration not stated)	-101	47	-4	33	50*	-18	/	/	34*
CCCc1nnc(SCC(=O)Nc2nc(C)cs2)n1CCOC	18	-11	0	-5	7	/	/	/	/
O=C(NCCC1=CCCCC1)c1c(O)nc2sccn2c1=O	67*	75*	31	42*	36	79*	48	56*	/	tim10-1 conf=1;tim23-1 conf=62*
COc1ccc(N2CCN(c3ccc(C(=O)O)cc3[N+](=O)[O-])CC2)cc1	2	-13	4	15	5	/	/	/	/
FC(F)(F)Sc1ccc(NC(=S)NCc2ccccc2)cc1	53*	52*	15	58*	53*	24	/	/	59*	tim10-1 conf=70*;tim23-1 conf=53*
Cc1nc2ccccc2c2oc(C(=O)NCCCN3CC(C)CC(C)C3)cc12 (configuration not stated)	12	-10	7	-8	-4	/	/	/	/
CCCC1CCC(c2ccc(C(=O)NN)cc2)CC1 (configuration not stated)	51*	55*	1	32	47*	35	/	/	32*	tim23-1 conf=18
Cc1cccc(NCc2cc(Cl)cc(Cl)c2O)n1	53*	52*	4	43*	29	51*	57*	56*	/	tim10-1 conf=27;tim23-1 conf=56*
SMILES	NLRP3 yeast inh	tim23-1 inh	SKKanGAS inh	tim10-1 inh	TIM10 inh	NALP3 confirm	Casp1 ASC ctr	NALP3 retest	TIM10 conf	others
CN1CCN(S(=O)(=O)c2ccc(SCCOc3ccc(Cl)cc3)nc2)CC1	74*	61*	/	39	65*	74*	23	18	69*	tim23-1 conf=39*
O=C(O)c1ccc(N/N=C/c2cc3cc4c(cc3nc2Cl)OCCO4)cc1	4	4	-25	-5	9	/	/	/	/
Cc1ccc([C@H]2C(C(=O)O)=CC[C@@H](c3cccs3)N2S(=O)(=O)c2ccc(C)cc2)cc1	2	12	/	9	12	/	/	/	/
O=C1/C(=C/c2ccc(F)cc2)CCC1C1CCCC1 (configuration not stated)	12	23	1	23	17	/	/	/	/
Cn1c(=O)[nH]c(=O)c2c1nc(N1CCCC1)n2CCCSc1nnnn1-c1ccccc1	6	18	6	14	-2	/	/	/	/
Cc1nc2ccc(C(C(F)(F)F)(C(F)(F)F)C(F)(F)F)cc2[nH]1	95*	59*	-1	30	35	90*	89*	80*	/	tim23-1 conf=66*
COc1ccccc1N1CCN(C(=O)C2=CC=CN3CCS(=O)(=O)N=C23)CC1	22	-4	/	2	1	/	/	/	/
Cc1ccc(NC(=O)c2ccc(N3CCCC3=O)cc2)cc1S(=O)(=O)N1CCCCC1	14	-7	/	-9	-1	/	/	/	/
CC1CCc2c(sc3ncnc(NCCCOC(C)C)c23)C1 (configuration not stated)	19	43	1	40	13	/	/	/	/	tim10-1 conf=10
O=C(NC(=S)Nc1cnc2ccccc2c1)c1ccccc1	73*	53*	-6	18	51*	64*	65*	59*	54*	tim23-1 conf=69*
O=C1Nc2ccccc2/C1=C/c1ccccc1F	53*	53*	0	35	56*	53*	40	39	57*	tim23-1 conf=45*
COc1ccc2[nH]c3c(C)c4ccncc4c(C)c3c2c1	89*	50*	97*	58*	59*	96*	99*	91*	71*	tim10-1 conf=26;tim23-1 conf=69*

Bioassay records: PubChem, several laboratories
